Test results from the supplement of paper PMC4466140.

B1: unnamed (peptide)
chain: DLPLPDLPPEPPTEL
B2: unnamed (peptide)
chain: APPLPPTAPPPPSLP

target: SpBzz1-D2; assay: SPOT peptide array binding signal intensity (averaged, normalized) (arbitrary units (background-subtracted, floor 0; scale differs between SH3 domains)); higher = stronger binding of the SH3 domain to the peptide
Procedure, shortened: (§1)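 The binding signal is the normalized, background-subtracted spot intensity averaged over replicates; its arbitrary units differ between domains. It was obtained by incubating 10 μg/ml GST-fused SH3 domains from four yeast species overnight at 4°C in TBS-based blocking buffer on cellulose membranes with synthetic 15-mer peptides, cysteines replaced by serines, then detecting with anti-GST antibody, HRP anti-mouse secondary and luminol.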

Binder | SPOT peptide array binding signal intensity
B1 | ≤ 0

target: SpCyk3; assay: as above
Procedure, shortened: as §1

Binder | SPOT peptide array binding signal intensity
B1 | ≤ 0

target: SpHof1; assay: as above
Procedure, shortened: as §1

Binder | SPOT peptide array binding signal intensity
B1 | ≤ 0

target: SpHof1-2; assay: as above
Procedure, shortened: as §1

Binder | SPOT peptide array binding signal intensity
B1 | 3

target: SpHof1-3; assay: as above
Procedure, shortened: as §1

Binder | SPOT peptide array binding signal intensity
B1 | 0.5

target: SpHse1; assay: as above
Procedure, shortened: as §1

Binder | SPOT peptide array binding signal intensity
B1 | ≤ 0

target: SpLsb1; assay: as above
Procedure, shortened: as §1

Binder | SPOT peptide array binding signal intensity
B1 | ≤ 0

target: SpLsb4; assay: as above
Procedure, shortened: as §1

Binder | SPOT peptide array binding signal intensity
B1 | ≤ 0

target: SpMyo1; assay: as above
Procedure, shortened: as §1

Binder | SPOT peptide array binding signal intensity
B1 | 328

target: SpNbp2; assay: as above
Procedure, shortened: as §1

Binder | SPOT peptide array binding signal intensity
B1 | ≤ 0

target: SpPex13; assay: as above
Procedure, shortened: as §1

Binder | SPOT peptide array binding signal intensity
B1 | ≤ 0

target: SpRvs167; assay: as above
Procedure, shortened: as §1

Binder | SPOT peptide array binding signal intensity
B1 | ≤ 0

target: SpSla1-D1-D2; assay: as above
Procedure, shortened: as §1

Binder | SPOT peptide array binding signal intensity
B1 | ≤ 0

target: SpSla1-D3; assay: as above
Procedure, shortened: as §1

Binder | SPOT peptide array binding signal intensity
B1 | ≤ 0

target: AgAbp1; assay: as above
Procedure, shortened: as §1

Binder | SPOT peptide array binding signal intensity
B2 | ≤ 0

target: AgBbc1; assay: as above
Procedure, shortened: as §1

Binder | SPOT peptide array binding signal intensity
B2 | ≤ 0

target: AgBem1-D1; assay: as above
Procedure, shortened: as §1

Binder | SPOT peptide array binding signal intensity
B2 | ≤ 0

target: AgBzz1-D1; assay: as above
Procedure, shortened: as §1

Binder | SPOT peptide array binding signal intensity
B2 | ≤ 0

target: AgBzz1-D2; assay: as above
Procedure, shortened: as §1

Binder | SPOT peptide array binding signal intensity
B2 | 3

target: AgCyk3; assay: as above
Procedure, shortened: as §1

Binder | SPOT peptide array binding signal intensity
B2 | ≤ 0

target: AgFus1; assay: as above
Procedure, shortened: as §1

Binder | SPOT peptide array binding signal intensity
B2 | ≤ 0

target: AgHof1; assay: as above
Procedure, shortened: as §1

Binder | SPOT peptide array binding signal intensity
B2 | 116

target: AgHse1; assay: as above
Procedure, shortened: as §1

Binder | SPOT peptide array binding signal intensity
B2 | 13

target: AgLsb1; assay: as above
Procedure, shortened: as §1

Binder | SPOT peptide array binding signal intensity
B2 | ≤ 0

target: AgLsb4; assay: as above
Procedure, shortened: as §1

Binder | SPOT peptide array binding signal intensity
B2 | 3

target: AgMyo5; assay: as above
Procedure, shortened: as §1

Binder | SPOT peptide array binding signal intensity
B2 | 2800

target: AgNbp2; assay: as above
Procedure, shortened: as §1

Binder | SPOT peptide array binding signal intensity
B2 | ≤ 0

target: AgRvs167; assay: as above
Procedure, shortened: as §1

Binder | SPOT peptide array binding signal intensity
B2 | ≤ 0

target: AgSho1; assay: as above
Procedure, shortened: as §1

Binder | SPOT peptide array binding signal intensity
B2 | ≤ 0

target: AgSla1-D1-D2; assay: as above
Procedure, shortened: as §1

Binder | SPOT peptide array binding signal intensity
B2 | 2

target: AgSla1-D3; assay: as above
Procedure, shortened: as §1

Binder | SPOT peptide array binding signal intensity
B2 | 0.5

target: CaAbp1-D1; assay: as above
Procedure, shortened: as §1

Binder | SPOT peptide array binding signal intensity
B2 | ≤ 0

target: CaAbp1-D2; assay: as above
Procedure, shortened: as §1

Binder | SPOT peptide array binding signal intensity
B2 | ≤ 0

target: CaBbc1; assay: as above
Procedure, shortened: as §1

Binder | SPOT peptide array binding signal intensity
B2 | ≤ 0

target: CaBem1-D1; assay: as above
Procedure, shortened: as §1

Binder | SPOT peptide array binding signal intensity
B2 | 1

target: CaBzz1-D1; assay: as above
Procedure, shortened: as §1

Binder | SPOT peptide array binding signal intensity
B2 | ≤ 0

target: CaBzz1-D2; assay: as above
Procedure, shortened: as §1

Binder | SPOT peptide array binding signal intensity
B2 | ≤ 0

target: CaCyk3; assay: as above
Procedure, shortened: as §1

Binder | SPOT peptide array binding signal intensity
B2 | ≤ 0

target: CaFus1; assay: as above
Procedure, shortened: as §1

Binder | SPOT peptide array binding signal intensity
B2 | ≤ 0

target: CaHof1; assay: as above
Procedure, shortened: as §1

Binder | SPOT peptide array binding signal intensity
B2 | ≤ 0

target: CaHse1; assay: as above
Procedure, shortened: as §1

Binder | SPOT peptide array binding signal intensity
B2 | ≤ 0

target: CaLsb1; assay: as above
Procedure, shortened: as §1

Binder | SPOT peptide array binding signal intensity
B2 | ≤ 0

target: CaLsb4; assay: as above
Procedure, shortened: as §1

Binder | SPOT peptide array binding signal intensity
B2 | ≤ 0

target: CaMyo5; assay: as above
Procedure, shortened: as §1

Binder | SPOT peptide array binding signal intensity
B2 | 2460
